Reference: the supplement of paper PMC9446081
± gives the standard deviation of the averaged measurements.

Each compound was assayed against MurC (UniProt C4ZRI6) (assay: relative enzymatic activity vs untreated control (fraction); higher = less inhibition). Settings: 100 µM; incubation time: 2 h at 37 C.
Experimental: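 In vitro enzymatic inhibition assays (ProFoldin kits) for 12 purified essential E. coli enzymes or complexes, each treated with 218 active antibacterial compounds at 100 µM for 2 h at 37°C. Read-outs were fluorescence or absorbance (phosphate detection, dye binding), converted to activity via standard curves and expressed relative to untreated DMSO controls.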

MurC, sequence (C4ZRI6 whole entry, looked up): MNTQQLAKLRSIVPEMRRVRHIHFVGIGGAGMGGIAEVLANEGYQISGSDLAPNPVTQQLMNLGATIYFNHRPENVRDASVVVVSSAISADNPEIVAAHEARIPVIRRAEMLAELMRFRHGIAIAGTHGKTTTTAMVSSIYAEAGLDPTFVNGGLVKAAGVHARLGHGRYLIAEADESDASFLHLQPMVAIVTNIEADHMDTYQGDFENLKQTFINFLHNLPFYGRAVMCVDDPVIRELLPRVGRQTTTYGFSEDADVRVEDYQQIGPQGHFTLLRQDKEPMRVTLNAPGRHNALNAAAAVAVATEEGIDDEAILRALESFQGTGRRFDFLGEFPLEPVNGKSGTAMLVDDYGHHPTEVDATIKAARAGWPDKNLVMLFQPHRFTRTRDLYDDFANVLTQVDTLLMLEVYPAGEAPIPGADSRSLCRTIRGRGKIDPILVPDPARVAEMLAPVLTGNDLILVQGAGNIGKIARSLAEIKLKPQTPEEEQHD

| Structure (SMILES) | relative enzymatic activity |
| --- | --- |
| O=C(NC(CO)C(O)c1ccc([N+](=O)[O-])cc1)C(Cl)Cl (stereo not given) | 1.04 ± 0.033 |
| CO[C@@H]1[C@@H](OC(=O)c2ccc(C)[nH]2)[C@@H](O)[C@@H](Oc2ccc3c(c2C)OC(=O)[C@H](NC(=O)c2[nH]cc(CC(=O)Nc4cc5ccc(O[C@@H]6OC(C)(C)[C@H](OC)[C@@H](OC(=O)c7ccc(C)[nH]7)[C@H]6O)c(C)c5oc4=O)c2C)C3)CC1(C)C | 2.26 ± 0.28 |
| CON=C(C(=O)NC1C(=O)N2C(C(=O)[O-])=C(COC(C)=O)CSC12)c1csc(N)n1.[Na+] (stereo not given) | 0.961 ± 0.082 |
| Nc1nc(C(=CCC(=O)O)C(=O)NC2C(=O)N3C(C(=O)O)=CCSC23)cs1 (stereo not given) | 0.885 ± 0.2 |
| O=c1[nH]c(=O)n([C@H]2C[C@H](O)[C@@H](CO)O2)cc1F | 0.993 ± 0.019 |
| CCn1cc(C(=O)O)c(=O)c2cc(F)c(N3CCNC(C)C3)c(F)c21.Cl (stereo not given) | 0.984 ± 0.05 |
| COC1(NC(=O)C(C(=O)[O-])c2ccc(O)cc2)C(=O)N2C(C(=O)[O-])=C(CSc3nnnn3C)COC21.[Na+].[Na+] (stereo not given) | 1.03 ± 0.046 |
| O=C(O)c1cn(C2CC2)c2cc(N3CCC(O)(COc4ccc(N5C[C@H](CO)OC5=O)cc4F)CC3)c(F)cc2c1=O | 1.38 ± 0.025 |
| N[C@H]1CCN(c2nc3c(cc2F)c(=O)c(C(=O)O)cn3-c2ccc(F)cc2F)C1 | 0.934 ± 0.034 |
| NCCONC(=O)[C@@H]1CC[C@@H]2CN1C(=O)N2OS(=O)(=O)O | 0.944 ± 0.034 |
| O=C([O-])CCC(=O)OCC(NC(=O)C(Cl)Cl)C(O)c1ccc([N+](=O)[O-])cc1.[Na+] (stereo not given) | 1.01 ± 0.081 |
| Cl.O=C(O)c1cn(-c2ccc(F)cc2)c2cc(N3CCNCC3)c(F)cc2c1=O | 0.836 ± 0.012 |
| Cn1cc(-c2[nH]c3cc(NC(=O)[C@H](N)C4CCCCC4)cc4c3c2C=NNC4=O)cn1 | 0.943 ± 0.039 |
| CCCCCCCCCCCCCCCC[N+](C)(C)Cc1ccccc1.[Cl-] | 0.176 ± 0.051 |
| O=C(Cn1cnnn1)NC1C(=O)N2C(C(=O)O)=C(CSc3nncs3)CSC12 (stereo not given) | 1.06 ± 0.098 |
| CO/N=C(\C(=O)N[C@@H]1C(=O)N2C(C(=O)O)=C(CSc3nnnn3C)CS[C@H]12)c1csc(N)n1 | 1.05 ± 0.082 |
| CC(N)O.Cc1cc(CC(C)CC(C)(C)C)n(O)c(=O)c1 (stereo not given) | 1.11 ± 0.024 |
| CO[C@@]12[C@@H]3N[C@@H]3CN1C1=C(C(=O)C(N)=C(C)C1=O)[C@@H]2COC(N)=O | 1.08 ± 0.11 |
| N[C@@H](C(=O)N[C@@H]1C(=O)N2C(C(=O)O)=C(Cl)CS[C@H]12)c1ccccc1 | 0.902 ± 0.062 |
| NCC1OC(OC2C(N)CC(N)C(OC3OC(CO)C(O)C(N)C3O)C2O)C(N)C(O)C1O.O=S(=O)(O)O (stereo not given) | 1.04 ± 0.018 |

| Structure (SMILES) | relative enzymatic activity |
| --- | --- |
| CON=C(C(=O)NC1C(=O)N2C(C(=O)O)=C(CSC(=O)c3ccco3)CSC12)c1csc(N)n1.Cl (stereo not given) | 0.89 ± 0.22 |
| COc1ccc2c(c1OC)C(=O)OC2C1c2c(cc3c(c2OC)OCO3)CCN1C.Cl (stereo not given) | 1.45 ± 0.16 |
| CCN1CCN(C(=O)NC(C(=O)NC2C(=O)N3C2SC(C)(C)C3C(=O)[O-])c2ccccc2)C(=O)C1=O.[Na+] (stereo not given) | 0.951 ± 0.086 |
| NC(=O)N/N=C/c1ccc([N+](=O)[O-])o1 | 1.08 ± 0.033 |
| Oc1c(Cl)cc(Cl)c(Cl)c1Cc1c(O)c(Cl)cc(Cl)c1Cl | 3.59 ± 0.79 |
| Cl.Cl.N=C(NCCCCCCNC(=N)NC(=N)Nc1ccc(Cl)cc1)NC(=N)Nc1ccc(Cl)cc1 | 0.901 ± 0.04 |
| CCN1CCN(c2cc3c(cc2F)c(=O)c(C(=O)O)cn3C2CC2)CC1 | 0.8357 ± 0.0041 |
| Cn1nnnc1SCC1=C(C(=O)[O-])N2C(=O)C(NC(=O)C(O)c3ccccc3)C2SC1.[Na+] (stereo not given) | 1.091 ± 0.0095 |
| NCCCC[C@H](NC(=O)[C@@H](NC(=O)[C@H](Cc1c[nH]c2ccccc12)NC(=O)[C@H](CCCCN)NC(=O)[C@H](CCCCN)NC(=O)[C@H](Cc1c[nH]c2ccccc12)NC(=O)[C@H](Cc1c[nH]c2ccccc12)NC(=O)[C@H](CCCCN)NC(=O)[C@@H](N)CCCCN)C(c1ccccc1)c1ccccc1)C(N)=O | 0.995 ± 0.015 |
| C=C1c2cccc(O)c2C(=O)[C@@H]2C(=O)[C@]3(O)C(=O)[C@@H](C(N)=O)C(=O)[C@@H](N(C)C)[C@@H]3[C@@H](O)[C@H]12 | 1.03 ± 0.034 |
| COC1C=COC2(C)Oc3c(C)c(O)c4c(O)c(c(C=NN5CCN(C)CC5)c(O)c4c3C2=O)NC(=O)C(C)=CC=CC(C)C(O)C(C)C(O)C(C)C(OC(C)=O)C1C (stereo not given) | 0.282 ± 0.059 |
| CC1(C)SC2C(N3C(=O)C(c4ccccc4)NC3(C)C)C(=O)N2C1C(=O)[O-].[K+] (stereo not given) | 0.925 ± 0.025 |
| CC[C@H]1OC(=O)[C@H](C)[C@@H](O[C@H]2C[C@@](C)(OC)[C@@H](O)[C@H](C)O2)[C@H](C)[C@@H](O[C@@H]2O[C@H](C)C[C@H](N(C)C)[C@H]2O)[C@](C)(OC)C[C@@H](C)C(=O)[C@H](C)[C@@H](O)[C@]1(C)O | 1.01 ± 0.14 |
| O=C([O-])C1=C(CSc2nnnn2CS(=O)(=O)[O-])CSC2C(NC(=O)C(O)c3ccccc3)C(=O)N12.[Na+].[Na+] (stereo not given) | 1.25 ± 0.052 |
| CC(C)[C@@H](CC[C@@H](C)[C@H]1CC[C@H]2[C@@H]3[C@H](O)C[C@H]4C[C@@H](NCCCNCCCCNCCCN)CC[C@]4(C)[C@H]3CC[C@]12C)OS(=O)(=O)O | 1.05 ± 0.014 |
| CCCCCCCCCCCCC[N+](C)(C)Cc1ccccc1.O.[Cl-] | 0.556 ± 0.086 |
| CC1C(NC(=O)C(=NOC(C)(C)C(=O)O)c2csc(N)n2)C(=O)N1S(=O)(=O)O (stereo not given) | 1.016 ± 0.0098 |
| O=C1CN(N=Cc2ccc([N+](=O)[O-])o2)C(=O)N1 | 1.051 ± 0.0033 |
| COC1=C(OC)C(=O)C(CCCCCCCCCC[P+](c2ccccc2)(c2ccccc2)c2ccccc2)=C(C)C1=O | 0.344 ± 0.24 |
| CON=C(C(=O)NC1C(=O)N2C(C(=O)[O-])=C(COC(N)=O)CSC12)c1ccco1.[Na+] (stereo not given) | 1.33 ± 0.083 |
